Data reported in PubChem BioAssay (NCI).
Where “and” joins values, the source holds several entries; their conditions need not be identical. Equal values may be shown once. Compounds without any hit were thinned out: in the full panel of roughly 83,000, 20% have a hit.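 Single-concentration screen, 48 h exposure, 96-well plates. Endpoint: percent growth. Below 10 = active.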 Calls of active or inactive are those of the source.

Columns and labels:
Test in all cases: NCI-60 one-dose screen, 48 h (100 = growth as untreated, 0 = no growth, -100 = all killed)
EKVX NSCLC = settings: 10 µM unless noted
SN12C renal = test system: SN12C renal
UO-31 renal = test system: UO-31 renal
TK-10 renal = test system: TK-10 renal
ACHN renal = test system: ACHN renal
A498 renal = test system: A498 renal
CCRF-CEM leukemia = settings: 10 µM unless noted
MOLT-4 leukemia = test system: MOLT-4 leukemia
SR leukemia = settings: 10 µM unless noted
RPMI-8226 leukemia = test system: RPMI-8226 leukemia
OVCAR-8 ovarian = test system: OVCAR-8 ovarian
OVCAR-5 ovarian = test system: OVCAR-5 ovarian
OVCAR-4 ovarian = test system: OVCAR-4 ovarian
SK-OV-3 ovarian = test system: SK-OV-3 ovarian
IGROV1 ovarian = test system: IGROV1 ovarian
OVCAR-3 ovarian = test system: OVCAR-3 ovarian
HS 578T breast = test system: HS 578T breast
CAKI-1 renal = settings: 10 µM unless noted
NCI/ADR-RES ovarian = settings: 10 µM unless noted

Measured: growth

O=c1ccn2c(n1)OC1CC2OC1COC(c1ccccc1)(c1ccccc1)c1ccccc1 (stereo not drawn)
inactive: EKVX NSCLC 96.3% [100 µM] | SN12C renal; 10 µM 103% | SN12C renal; 100 µM 69.2% | UO-31 renal; 10 µM 97% | UO-31 renal; 100 µM 89.9% | TK-10 renal; 10 µM unless noted 134% [100 µM] | ACHN renal; 10 µM 92% | ACHN renal; 100 µM 82.5% | A498 renal; 10 µM 116% | A498 renal; 100 µM 139% | CCRF-CEM leukemia 81.8% [100 µM] | MOLT-4 leukemia; 10 µM 104% | MOLT-4 leukemia; 100 µM 74.4% | SR leukemia 46.1% [100 µM] | RPMI-8226 leukemia; 10 µM 106% | RPMI-8226 leukemia; 100 µM 58.2% | OVCAR-8 ovarian; 10 µM 98.7% | OVCAR-8 ovarian; 100 µM 84.6% | OVCAR-5 ovarian; 10 µM 102% | OVCAR-5 ovarian; 100 µM 101% | OVCAR-4 ovarian; 10 µM 110% | OVCAR-4 ovarian; 100 µM 84.7% | SK-OV-3 ovarian; 10 µM 101% | SK-OV-3 ovarian; 100 µM 70.9% | IGROV1 ovarian; 10 µM 115% | IGROV1 ovarian; 100 µM 85.4% | OVCAR-3 ovarian; 10 µM 126% | OVCAR-3 ovarian; 100 µM 102% | HS 578T breast; 10 µM 121% | HS 578T breast; 100 µM 95.1%

COc1cc2oc3cc(=O)cc4oc(-c5ccccc5)cc(c2c2c1CCC(c1ccccc1)O2)c43 (stereo not drawn)
59.8% (inactive) and 8.17% (active): TK-10 renal; 100 µM
inactive: EKVX NSCLC 88.4% | SN12C renal; 10 µM unless noted 78.3% | UO-31 renal; 10 µM unless noted 57.9% | TK-10 renal; 10 µM 120% | ACHN renal; 10 µM unless noted 72.7% | CAKI-1 renal 57.4% | A498 renal; 10 µM unless noted 114% | CCRF-CEM leukemia 88.3% | MOLT-4 leukemia; 10 µM unless noted 72.5% | SR leukemia 69.6% | RPMI-8226 leukemia; 10 µM unless noted 61.4% | OVCAR-8 ovarian; 10 µM unless noted 87% | OVCAR-5 ovarian; 10 µM unless noted 106% | OVCAR-4 ovarian; 10 µM unless noted 84.8% | SK-OV-3 ovarian; 10 µM unless noted 92.8% | IGROV1 ovarian; 10 µM unless noted 70.3% | OVCAR-3 ovarian; 10 µM unless noted 106% | HS 578T breast; 10 µM unless noted 65.7% | NCI/ADR-RES ovarian 86.6%

O=C(N=C1C(=O)C2(CCCCC2)C2(N=C(c3ccccc3)OC2=O)C12CCCCC2)c1ccccc1 (stereo not drawn)
inactive: EKVX NSCLC 70.5% | SN12C renal; 10 µM unless noted 77.8% | UO-31 renal; 10 µM unless noted 58.5% | TK-10 renal; 10 µM unless noted 86.2% | CAKI-1 renal 70.9% | A498 renal; 10 µM unless noted 98.2% | CCRF-CEM leukemia 37.4% | MOLT-4 leukemia; 10 µM unless noted 50.5% | SR leukemia 71.8% | RPMI-8226 leukemia; 10 µM unless noted 53.2% | OVCAR-8 ovarian; 10 µM unless noted 75.4% | OVCAR-5 ovarian; 10 µM unless noted 85.8% | OVCAR-4 ovarian; 10 µM unless noted 73.8% | SK-OV-3 ovarian; 10 µM unless noted 99.3% | IGROV1 ovarian; 10 µM unless noted 75% | OVCAR-3 ovarian; 10 µM unless noted 63.6% | NCI/ADR-RES ovarian 76.8%

CN(C)C(=N)N=C(N)N
inactive: SN12C renal; 10 µM unless noted 95.3% and 127% | UO-31 renal; 10 µM unless noted 91.5% and 106% | TK-10 renal; 10 µM unless noted 119% and 149% | CAKI-1 renal 115% | A498 renal; 10 µM unless noted 128% and 106% | CCRF-CEM leukemia 79.9% | MOLT-4 leukemia; 10 µM unless noted 95.6% and 131% | SR leukemia 133% | RPMI-8226 leukemia; 10 µM unless noted 92.2% | OVCAR-8 ovarian; 10 µM unless noted 105% | OVCAR-5 ovarian; 10 µM unless noted 115% and 114% | OVCAR-4 ovarian; 10 µM unless noted 96.3% and 112% | SK-OV-3 ovarian; 10 µM unless noted 106% and 110% | IGROV1 ovarian; 10 µM unless noted 98.7% and 128% | OVCAR-3 ovarian; 10 µM unless noted 118% and 113% | HS 578T breast; 10 µM unless noted 144% | NCI/ADR-RES ovarian 105% and 111%

N#CC(=S)Nc1ccc(Cl)c(Cl)c1
inactive: EKVX NSCLC 10.9% | TK-10 renal; 10 µM 17.5% | CCRF-CEM leukemia 28.4% | MOLT-4 leukemia; 10 µM unless noted 15.8% | RPMI-8226 leukemia; 10 µM unless noted 19.7% | OVCAR-8 ovarian; 10 µM unless noted 10.1% | OVCAR-5 ovarian; 10 µM unless noted 11% | OVCAR-4 ovarian; 10 µM unless noted 22.6% | IGROV1 ovarian; 10 µM unless noted 19.5%
active: SN12C renal; 10 µM unless noted -7.92% | UO-31 renal; 10 µM unless noted -1.39% | TK-10 renal; 100 µM 8.11% and -69.1% | ACHN renal; 10 µM unless noted 0.0372% | CAKI-1 renal -6.76% | A498 renal; 10 µM unless noted -12% | SR leukemia 9.44% | SK-OV-3 ovarian; 10 µM unless noted 7.19% | OVCAR-3 ovarian; 10 µM unless noted 7.39% | HS 578T breast; 10 µM unless noted -7.34% | NCI/ADR-RES ovarian 7.44%

O=[N+]([O-])c1cccc(N=Cc2ccccc2)c1
inactive: EKVX NSCLC 102% | SN12C renal; 10 µM unless noted 104% | UO-31 renal; 10 µM unless noted 90.8% | TK-10 renal; 10 µM unless noted 94.2% | ACHN renal; 10 µM unless noted 102% | CAKI-1 renal 88.1% | A498 renal; 10 µM unless noted 110% | CCRF-CEM leukemia 95.7% | MOLT-4 leukemia; 10 µM unless noted 87.4% | SR leukemia 88.4% | RPMI-8226 leukemia; 10 µM unless noted 101% | OVCAR-8 ovarian; 10 µM unless noted 93.1% | OVCAR-5 ovarian; 10 µM unless noted 107% | OVCAR-4 ovarian; 10 µM unless noted 111% | SK-OV-3 ovarian; 10 µM unless noted 106% | IGROV1 ovarian; 10 µM unless noted 114% | OVCAR-3 ovarian; 10 µM unless noted 122% | HS 578T breast; 10 µM unless noted 110% | NCI/ADR-RES ovarian 108%
